Source: PubChem BioAssay
Values without a mark were called inactive.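 The calls were made as follows: active = viability loss from added drug above about 55%, and viability with drug at most 40%, in both replicates (limit read from the data, passing the limit was not always enough); inconclusive = both conditions met in only one replicate; inactive = neither replicate meets both conditions.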

Assay: MRP1 drug-resistance reversers in H69AR cells – cell-based, doxorubicin co-treatment, pilot screen (AID 601)
Settings: H69AR cells + 2 uM doxorubicin, CellTiter-Glo, 72 h; at 10 µM; hits give high values

SMILES | differential viability (reversal) [%]
CC1CCc2nn(CC(=O)NCc3ccc4c(c3)OCO4)cc2C1 (stereo not given) | 9.8
CCC(C)(C(=O)NC1CCCC1)N(Cc1cccs1)C(C)=O (stereo not given) | 6.71
COc1ccc(CCNC(=O)c2cnn3ccccc23)c(OC)c1OC | -0.525
CC1CCCN(S(=O)(=O)c2coc(C(N)=O)c2)C1 (stereo not given) | -23.4
Cn1c(C(=O)NCC2CCCO2)cc2c(=O)n(C)c3ccccc3c21 (stereo not given) | 8.52
O=C(Nc1cnn(Cc2ccc(Cl)cc2Cl)c1)c1noc2c1CCCC2 | 2.57
Clc1cccc(N2CCN(Cc3nc(-c4ccccc4)no3)CC2)c1 | -4.04
COC(=O)C1=C(C)NC(C)=C(C(=O)OC)C1C1CC=CCC1 (stereo not given) | 23.3
Cc1nnc(SCC(=O)NCc2ccccc2)s1 | 1.61
CC1=C(C(=O)Nc2ccc(F)cc2)C(c2cccc(C)c2)n2nc(CCCO)nc2N1 (stereo not given) | 1.5
CCOc1ccc(OCCCCN(C)C)cc1 | 1.8
CCCC(=O)C1=C(N(C)c2ccccc2)CC(C)(C)C(C(=O)OC)C1=O (stereo not given) | 1.22
CC1Cc2ccccc2N1C(=O)C12CCC(C)(C(=O)C1)C2(C)C (stereo not given) | 7.82
CC1CN(c2ccc(Oc3ccccc3)cc2)c2nc3c(c(=O)n(CC(N)=O)c(=O)n3C)n2C1 (stereo not given) | 4.74
COc1ccc(N2CCN(C(c3ccccc3)c3sc4nc(C)nn4c3O)CC2)cc1 (stereo not given) | -8.41
O=C(CCn1c(=O)oc2ccccc21)NCc1ccco1 | 10
COc1cccc(C2CC(c3ccc(C)cc3)n3nc(N)nc3N2)c1 (stereo not given) | -7.23
Cc1onc(-c2c(Cl)cccc2Cl)c1C(=O)NCC1CCCO1 (stereo not given) | 16
CC(=O)Nc1cccc(NC(=O)CSc2nn3c(=O)c(C)nnc3s2)c1 | 15.5
Cc1ccc2cc(CCNC(=O)C(C)C)c(=O)[nH]c2c1C | 6.72

SMILES | differential viability (reversal) [%]
CCOC(=O)c1c(C)n(C)c2c(C)cc(O)c(OC(C)=O)c12 | 13.4
CC(C)(O)C#Cc1ccc(C(=O)N2CCN(C(=O)c3ccco3)CC2)cc1 | 8.95
COc1ccc(-n2ncc3c(N4CCC(C)CC4)ncnc32)cc1 | 35.3
CCc1nc2sc(C)c(C)c2c(=O)n1CCO | 4.12
COc1cc2c(cc1OC)CN(C(=O)CSc1nc3[nH]ncc3c(=O)n1-c1ccccc1)CC2 | 11.6
Cc1ccccc1-n1c(Cn2c(=O)sc3ccccc32)nnc1SCC(N)=O | 6.29
Cc1nc2sc(C(c3cccs3)N3CCOCC3)c(O)n2n1 (stereo not given) | -4.79
Cc1nc2ccccc2c2oc(C(=O)N3CCN(C(=O)c4ccco4)CC3)cc12 | -0.275
CCC(C)NC(=O)c1cn(CC)c2ccc(S(=O)(=O)N(C)C)cc2c1=O (stereo not given) | -11.6
O=C(OCN1C(=O)c2ccccc2C1=O)C1CCCCC1 | -12.9
O=C(Nc1nc(-c2ccccn2)cs1)C1CC1 | -19.5
COCCOC(=O)C1=C(C)N=c2s/c(=C\c3cccs3)c(=O)n2C1c1cccs1 (stereo not given) | -4.05
CCOC(=O)c1sc2nc(NC(=O)C(C)(C)C)sc2c1C | 11.9
Cn1c(Cc2ccccc2)nnc1SCC(=O)NC1CCCCC1 | 12.9
CCCNC(=O)C1CC(=O)N(c2ccc(OCC(=O)Nc3cc(C)cc(C)c3)cc2)C1 (stereo not given) | 4.41
O=P(O)(CN1CCCCCC1)CN1CCCCCC1 | 7.6
O=c1oc2c3c4c(cc2cc1-c1nc2ccccc2[nH]1)CCCN4CCC3 | 2.58
CCOC(=O)c1[nH]c(C)c(C(=O)NC)c1C | 13.8
CCCOc1ccc(C2C(C(=O)OC)=CN(CCOC)C=C2C(=O)OC)cc1 | -2.27
CCCCN(CC)CCCNC(=O)c1cc2c(=O)n(C)c3ccccc3c2n1C | -0.115
